ST2 inh: inhibitors of human ST2 (IL1RL1) binding to IL-33, primary screen, biochemical, AlphaLISA; AlphaLISA ST2-Fc/biotin-IL-33 interaction, 1 h; inhibition, % for hits at 17 µM; actives 2.3% (n = 78,000); Interleukin-1 receptor-like 1 (Homo sapiens), Q01638; in the data active = inhibition above about 30%
Target sequence (Q01638 whole entry, looked up): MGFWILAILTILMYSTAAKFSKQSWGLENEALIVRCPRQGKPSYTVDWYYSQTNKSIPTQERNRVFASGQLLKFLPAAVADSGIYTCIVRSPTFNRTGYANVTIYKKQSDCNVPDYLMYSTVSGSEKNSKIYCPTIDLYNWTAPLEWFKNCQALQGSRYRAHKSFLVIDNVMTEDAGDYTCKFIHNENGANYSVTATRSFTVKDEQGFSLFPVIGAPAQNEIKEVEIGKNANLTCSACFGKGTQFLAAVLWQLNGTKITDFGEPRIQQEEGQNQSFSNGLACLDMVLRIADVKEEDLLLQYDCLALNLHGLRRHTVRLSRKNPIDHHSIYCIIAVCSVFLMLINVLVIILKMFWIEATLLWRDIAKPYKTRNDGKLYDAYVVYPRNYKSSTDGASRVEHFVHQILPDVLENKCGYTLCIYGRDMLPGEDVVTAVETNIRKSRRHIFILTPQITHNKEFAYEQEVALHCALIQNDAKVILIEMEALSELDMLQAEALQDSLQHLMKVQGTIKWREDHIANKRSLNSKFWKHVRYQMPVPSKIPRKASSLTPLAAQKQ
Starred values were filed as active, the others as inactive; i = inactive; ! = repeats disagree. The entries come from a sample that favours hits as a whole.

SMILES	ST2 inh
CC(C)c1ccc(C2C(C#N)=C(N)OC3=C2C(=O)CC(C)(C)C3)cc1 (configuration not stated)	i
COc1ccc(-n2c(C)c3c(C)nnc(C)c3c2C)cc1OC	31%*
COc1ccc(Nc2ncnc(N)c2[N+](=O)[O-])cc1OC	i
c1cc2c(-c3ccc(CN4CCOCC4)cn3)cc(NC3CCCC3)nc2[nH]1	i
COc1ccc(OC)c(S(=O)(=O)Nc2ccccc2)c1	i
O=C(NC(Nc1cccc([N+](=O)[O-])c1)C(Cl)(Cl)Cl)c1cccc(Cl)c1 (configuration not stated)	i
COc1ccc(Cc2nc3cc(C)c(C)cc3[nH]c2=O)cc1Br	31%*
CC(=O)Nc1ccc2nc(C)ccc2c1	i
O=S(=O)(c1ccc(Cl)s1)N1CCN(c2ccc(F)cc2)CC1	i
COc1ccccc1NC(=O)c1ccccc1F	i
CC1=C(C(=O)OCc2ccccc2)C(c2cccc(F)c2)N2C(=O)CCSC2=N1 (configuration not stated)	i
O=C(c1ccc[nH]1)N1CCC2(CC1)C(=O)Nc1ccccc12	i
Cc1nc(-c2ccc([N+](=O)[O-])cc2)cs1	i
COc1cccc(-c2cc(N3CCN(S(=O)(=O)c4ccc(C)c(C)c4)CC3)ncn2)c1	i
CC(C)Nc1ccc(-c2cc(N)nc3[nH]ccc23)nn1	i
O=C(Cc1c(C(=O)O)[nH]c2ccccc12)NCCCN1CCCCCC1	i
COc1ccc(C(=O)N2CCN(C3CCN(c4nc(C)c5cc(F)ccc5n4)CC3)CC2)cc1	i
CC(C)c1cc(N2CCCC3(CC2)CNC(=O)O3)nc(C(F)(F)F)n1 (configuration not stated)	i
COc1cc(S(=O)(=O)NCC23CC4CC(CC(C4)C2)C3)ccc1Cl	i
O=C(CN1C(=O)/C(=C\c2ccc(Cl)cc2)Sc2ccccc21)NCCN1CCCC1	33%*
CC(C)(C)c1ccc(-c2cc(C[C@H]3CNCC[C@H]3CC(=O)NCc3ccccc3)no2)cc1	i
CC(=O)n1c2ccccc2c2cc([N+](=O)[O-])ccc21	i
COc1cc(CN2CCN(c3ccccc3C)CC2)c([N+](=O)[O-])cc1OC	i
O[C@@H]1C[C@@H](c2nc(Cc3ccccc3)no2)N(Cc2ccc(Cl)cc2)C1	i
CCC(C)Sc1oc(-c2cccs2)nc1S(=O)(=O)c1ccccc1 (configuration not stated)	i
SMILES	ST2 inh
CN1C(=O)CC(C(=O)Nc2cccc(Cl)c2)SC1=Nc1ccc(F)cc1 (configuration not stated)	i
O=C(CSc1c2c(nc3ccccc13)CCC2)N1CCCCCC1	i
O=C(NC1CCCCC1)N1Cc2[nH]cnc2C[C@H]1c1nc(-c2ccc3ccccc3c2)no1	i
COc1ccc(-c2cc(NCc3cccnc3)nc3[nH]ccc23)cn1	i
CCOCCCNC(=O)C1(O)c2ccccc2NC(=O)N1c1ccc(OCC)cc1 (configuration not stated)	i
Cc1ccc(Nc2cc(C)nc(N3CCN(S(=O)(=O)c4ccc(Cl)cc4)CC3)n2)cc1	i
CCOc1ccc(NC(=O)c2ccccc2Cl)cc1	i
O=C(Nc1ccc(Cl)c(N2CCCS2(=O)=O)c1)c1cccc(C(F)(F)F)c1	i
CCCNC(=O)C1CCC(Cn2c(=O)c3sccc3n(CC(=O)NCCC(C)C)c2=O)CC1 (configuration not stated)	i
CNC(=O)C1CCC(Cn2c(=O)c3sccc3n(CC(=O)Nc3ccc(C)cc3)c2=O)CC1 (configuration not stated)	i
NS(=O)(=O)c1ccc(NC(=O)CCCOc2ccc(Cl)cc2Cl)cc1	i
Cc1ccc([N+](=O)[O-])cc1N1C(=O)/C(=C\c2ccccc2)N=C1c1ccccc1	40%*
O=C(NC[C@H]1O[C@@H](CO)[C@@H](O)[C@H]1N1CCN(c2ccccc2)CC1)c1ccc(C(F)(F)F)cc1	i
Cc1cc(C)n(-c2ccc(NC(=O)C3CCN(C(=O)Cc4ccn(C)c4)CC3)cc2)n1	i
O=C(O)CCC(=O)N[C@H]1CCN2C(=O)c3cc(-c4ccccc4)ccc3NC(=O)[C@H]12	i
O=C1NC(=O)c2cc(N3Cc4ccccc4C3)ccc21	i
C[C@@H]1C(=O)O[C@H]2[C@H]1CC[C@@]1(C)Cc3sc(NC(=O)c4ccc(N(C)C)cc4)nc3[C@@H](C)[C@H]21	i
Cc1cc(Cl)ccc1N1C(=O)C(N2C(=O)c3ccc([N+](=O)[O-])cc3C2=O)C1c1cccs1 (configuration not stated)	39%*
CSc1nsc(SC)c1NC(=O)Nc1ccccc1	i
COc1ccc(/C=c2\sc3nc4ccccc4n3c2=O)cc1O	50%*
O=[N+]([O-])c1cc2c(cc1CN1CCN(c3ccc(F)cc3)CC1)OCO2	36%*
Cc1c(Cl)c([N+](=O)[O-])cc([N+](=O)[O-])c1N1CCCC1	40%*
CC(=O)N(CN1C(=O)c2ccc(Br)cc2C1=O)c1cccc(C(=O)O)c1	45%*
Oc1oc(-c2ccccc2)nc1C=Nc1cccc(F)c1	i
Cc1ccc2nc(N=C(N)NC(=O)Cc3ccc(Cl)cc3)nc(C)c2c1	30%*
SMILES	ST2 inh
COc1ccc(C(=O)N2CCN(c3ccc([N+](=O)[O-])cc3)CC2)cc1OC	i
COc1ccc(NC(=O)c2cc3cc4ccc(C)cc4nc3s2)cc1OC	i
O=c1[nH]c(NCc2ccco2)nnc1Cc1ccc(Cl)cc1	i
Cc1ccc(Nc2cc(C)nc(Nc3ccc(NC(=O)CC4CCCC4)cc3)n2)cc1	31%*
COc1ccc(/C=C2/SC(=Nc3ccccc3)NC2=O)c(OC)c1OC	45%*
O=[N+]([O-])c1ccccc1C=Nc1ccc2nc(-c3ccccc3)[nH]c2c1	i
Cc1cccc(C(=O)Nc2cccc([N+](=O)[O-])c2C)c1	i
CCCCn1ncc(C)c1NC(=O)c1ccsc1	31%*
CCc1ccc(N=Cc2cccc([N+](=O)[O-])c2O)cc1	i
CCOc1cc(C=C2C(=O)OC(C)(C(C)(C)C)OC2=O)cc(I)c1O (configuration not stated)	i
COc1ccccc1CNC(=O)C[C@@H]1CCNC[C@@H]1Cc1cc(-c2ccccc2)on1	i
O=C(Nc1ccccc1O)c1ccc([N+](=O)[O-])cc1	i
COc1ccc(NC(=O)c2ccc([N+](=O)[O-])cc2)c(OC)c1	i
O=C1C=CC(=NS(=O)(=O)c2ccc(Cl)cc2)c2ccccc21	60%*
Cn1c(CSc2nc3ccccc3o2)nc2ccccc21	i

Screening results (PubChem BioAssay)
